Consider 21 compounds from PubChem BioAssay AID504905 (The Scripps Research Institute Molecular Screening Center, 2011).

SMILES strings stand for the structures. This is one part of the list. Unmarked numbers belong to inactive results. Calls of active or inactive are those of the source. Cut-off read from the data, not from the text of the source: active = activation above about 17%; inactive = the rest.

In this experiment the target is 5-hydroxytryptamine receptor 5A (Homo sapiens) (UniProt P47898). Nature of the experiment: HTR5A agonists in cells, counter-screen for OPRM1-OPRD1 heterodimer agonist project, cell-based, luminescence (AID 504905).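 Note: 0% = vehicle-treated cells and 100% = reference agonist response.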 The note with it: HTR5A agonist counterscreen, at 9.3 µM, hits give high values. A general note: Counterscreens check selectivity or assay interference.
5-hydroxytryptamine receptor 5A (Homo sapiens), sequence (P47898 whole entry, looked up): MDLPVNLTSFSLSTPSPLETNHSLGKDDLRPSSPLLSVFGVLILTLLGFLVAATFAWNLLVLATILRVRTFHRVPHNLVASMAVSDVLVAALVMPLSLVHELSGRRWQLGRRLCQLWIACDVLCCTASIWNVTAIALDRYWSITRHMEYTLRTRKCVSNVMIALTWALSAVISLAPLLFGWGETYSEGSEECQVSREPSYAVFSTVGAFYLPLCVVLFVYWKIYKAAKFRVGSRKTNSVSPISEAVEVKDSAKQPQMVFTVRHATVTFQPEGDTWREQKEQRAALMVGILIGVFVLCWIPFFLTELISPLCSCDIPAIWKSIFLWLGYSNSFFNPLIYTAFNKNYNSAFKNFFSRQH
For `COCCCNc1nc2c(-c3cccc(C)c3)nnn2c2ccc(Cl)cc12`, the activation was 8.68%. Consider `COc1cc(/C=N/NC(=O)Nc2ccccc2)ccc1OCCOc1ccccc1C`, for which the activation was 10.4%. To `CCC(C(=O)OCC(=O)Nc1ccc(C(=O)Nc2ccc(OC)cc2)cc1)c1ccccc1` (stereo unspecified) belongs 5.87%; to `CC(OC(=O)/C=C/c1ccccc1)C(=O)Nc1ccc(C(N)=O)cc1` (stereo unspecified), 0.16%. Next, `Cc1ccc(S(=O)(=O)N(CC(=O)Nc2cccnc2)c2ccc(Br)cc2)cc1`: 0.5%. Next, `CN(C)CCCN(C(=O)c1ccc(S(=O)(=O)N2CCCc3ccccc32)cc1)c1nc2ccc(F)cc2s1`: 7.49%.

Consider `CN(C)C(CNC(=O)c1cc2ccccc2o1)c1ccccc1` (stereo unspecified), for which the activation is 46.9% (active). For `O=C(Nc1ccc(OC(F)(F)F)cc1)c1ccc2c(c1)no[n+]2[O-]`, the activation is 1.96%. To `COc1cccc(/C=N/Nc2cc(C)nc(-c3ccccc3O)n2)c1O` belongs 0.01%.

Take `COc1ccc(SC[C@H](Cc2ccccc2)N2CCN(CCc3ccccc3)CCC2=O)cc1`: the activation is -1.8%. As for `CCOC(=O)c1c(C)[nH]c2c1-c1ccccc1C(=O)C2=O`, the activation is 9.05%. As for `Clc1ccc(COn2c(-c3ccc(Cl)cc3Cl)nc3ncccc32)cc1`, the activation was 0.23%. `COC(=O)c1ccc(C23CC4(C2)[C@H](CN(Cc2cccnc2)[C@@H]4c2ccccc2)C3c2ccc(Cl)nc2)cc1` (stereo partly specified): the activation was 5.91%. To `CCCC(=O)NC(C)C(c1cccs1)N1CCN(c2ccccc2)CC1` (stereo unspecified) belongs -1.26%; to `CC1CCCN(CCOCCOc2ccccc2-c2ccccc2)C1` (stereo unspecified), 1.05%. Regarding `Cc1ccc(CN(C(=O)c2sc3ccccc3c2Cl)C2CCS(=O)(=O)C2)cc1` (stereo unspecified), the activation was 1.71%. To `Cc1ccc(OCC(=O)Nc2ccc(NC(=O)c3cccs3)cc2)c(C)c1` belongs 8.16%. Next, `O=C(NCc1cn2ccsc2n1)Nc1ccc(Cl)cc1`: -5.53%; `Cc1ccc(CNC(=O)CC(NC(=O)c2ccccc2)c2ccccc2)cc1` (stereo unspecified): -9.71%. Next, `Cc1ccc(-n2c(SCC(=O)NCCC3=CCCCC3)nc3n[nH]c(C)c3c2=N)cc1Cl`: 1.57%; `CN1CCN(c2ccc([N+](=O)[O-])c(Sc3nc4ccccc4[nH]3)c2)CC1`: -0.05%.
